PMP22 txn prim = modulates PMP22 transcription in S16 Schwann cells; Potency, µM (top dose mostly 57.5 µM), hits mostly inhibitors; AID 1508649; actives 2% (n = 43,000); S16 Pmp22-F2sN Schwann cells, FLuc/NLuc coincidence luminescence, 24 h; active = clear falling dose curves in both reporters; inconclusive = both reporters move, but less clearly or upward; inactive = either reporter flat; the % is the NLuc reporter signal
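Luminescent read-out of sequential FLuc and NLuc signals from a reporter embedded in the Pmp22 3' UTR of S16 Schwann cells, taken after 24 h compound exposure at 37C; compounds reducing both signals score as inhibitors of expression.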
GALK inh = inhibits human galactokinase; P51570; 44,000 tested, under 10 active; recombinant GALK, Kinase-Glo ATP luminescence, 1 h; AID 1347072; Potency, µM (highest dose often 57.5 µM), hits mostly inhibitors
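Compounds were pinned into ATP buffer, then GALK-galactose mix was added (final 5 nM enzyme, 35 uM ATP, 100 uM galactose, pH 8.0). After 1 h at room temperature, Kinase-Glo Plus was added and luminescence read.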
PTAP-TSG101 blk = TSG101-PTAP interaction inhibition, HIV-1 budding. Fluorescence polarization, FITC-PTAP peptide/Tsg101, 20 min. 44,000 tested, under 10 active. AID 1347069. Potency, µM (doses to about 115 µM), hits mostly inhibitors. Q99816
Target sequence (Q99816 whole entry, looked up): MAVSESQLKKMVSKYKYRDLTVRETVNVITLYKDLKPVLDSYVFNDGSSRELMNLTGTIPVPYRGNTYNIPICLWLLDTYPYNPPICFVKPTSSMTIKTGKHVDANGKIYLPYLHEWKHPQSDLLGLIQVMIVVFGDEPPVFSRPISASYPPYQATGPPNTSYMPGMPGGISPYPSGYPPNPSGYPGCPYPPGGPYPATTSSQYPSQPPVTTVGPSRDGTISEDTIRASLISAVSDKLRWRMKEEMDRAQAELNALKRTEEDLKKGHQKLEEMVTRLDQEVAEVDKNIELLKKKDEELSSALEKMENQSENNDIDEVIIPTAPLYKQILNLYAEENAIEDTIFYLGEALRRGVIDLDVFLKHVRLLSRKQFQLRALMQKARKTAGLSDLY
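FITC-labeled PTAP peptide (50 nM final) binding to Tsg101 binding domain (10 uM final) read by fluorescence polarization after 20 min at r.t. in HEPES pH 7.5 buffer. Actives by CRC class, <25 µM.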
S16 viability = cytotoxicity in S16 Pmp22-F2sN Schwann cells | S16 Pmp22-F2sN Schwann cells (luciferase reporters placed in the Pmp22 gene) viability, CellTiter-Glo, 24 h | Potency, µM (series often up to 57.5 µM), actives largely listed as cytotoxic | actives 0.48% (n = 43,000) | AID 1508642; also: nearly all actives have a fitted effect of over 65% in size
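Seed 500-1,000 S16 Pmp22-F2sN cells per well in phenol-red-free DMEM with 10% heat-inactivated FBS; pin-add 23 nL compound; incubate 24 h at 37C; add CellTiter-Glo, wait 15 min protected from light; read luminescence.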
mTORC1 inh = mTORC1 pathway inhibition measured by phospho-rpS6 | Tsc2-/- p53-/- MEF, phospho-rpS6 immunofluorescence/PI, 24 h | Potency, µM (titrated, usually from 38.3 µM), hits mostly inhibitors | actives 0.78% (n = 44,000) | AID 493208; also: nearly all actives have a fitted effect of over 50% in size
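Readout is phospho-S6 Alexa 488 signal normalized to PI per well, reported as % active cells with thresholds set from rapamycin (7.5 nM) and DMSO controls. Cells: Tsc2-/-, p53-/- MEFs, 24 hrs compound at 37 C; PI cell number serves as viability.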
Hits are given with their value; . = inactive; ? = inconclusive; / = no result given. Rows were chosen to be rich in hits. Some 2.8% of all compounds tested hit in one or more screens of this group. Unless noted, calls follow the shape of the dose curve; as a rule, active = well fitted curve in the direction sought with a large enough effect; inconclusive = small, poorly fitted or top-dose-only effect, or another doubt; inactive = no such curve, though single readings can be large; an effect the other way counts as inactive or inconclusive.

SMILES | PMP22 txn prim | GALK inh | PTAP-TSG101 blk | S16 viability | mTORC1 inh
CS(=O)(=O)N(CC(=O)NCCc1ccccc1)c1cc(C(F)(F)F)ccc1Cl | . | . | . | . | 6.6µM
Cc1ccc(Nc2nc(Nc3ccc(C)c(C)c3)nc(N3CCOCC3)n2)cc1C | . | . | . | ? | 1µM
COC(=O)Cc1c(C)c2cc3c(c(C)c2oc1=O)OCN(CCc1ccc(F)cc1)C3 | / | . | . | / | .
Cc1nc2c(-c3ccccc3)c(C)[nH]n2c(=O)c1Cc1ccc(C(C)C)cc1 | ? | . | . | 8.9µM | .
Cc1c(Cl)ccc2sc(N3CCN(C(=O)CCS(=O)(=O)c4ccc(F)cc4)CC3)nc12 | 12µM | . | . | ? | .
COCCNC(=O)C1CCN(c2nc3ccccc3nc2C(F)(F)F)CC1 | . | . | . | . | .
Cc1c(C(=O)OCCOc2ccccc2)[nH]c2c1C(=O)CC(c1ccccc1)C2 (configuration not stated) | ? | . | . | ? | ?
Cc1cccc(NC(=O)CSc2nc(-c3cccs3)cc(C(F)(F)F)c2C#N)c1 | 15µM | . | . | ? | .
CCN1CCN(C(=O)Cn2ncc3c4ccccc4n(Cc4c(C)cc(C)cc4C)c3c2=O)CC1 | ? | . | . | ? | 16µM
COc1ccc(S(=O)(=O)N2CCCN(CC(=O)Nc3ccc(OC)cc3OC)CC2)cc1 | . | . | . | . | .
Cc1ccsc1CCN1C(=O)N(c2ccccc2)C(=O)C1CC(=O)Nc1ccc(Cl)cc1 (configuration not stated) | ? | . | . | 32µM | .
O=C(NCc1nc2ccccc2n1Cc1ccccc1Cl)c1ccccc1 | . | . | . | . | .
Cc1cc(C)c2nc(N3CCCC(C(=O)NCc4ccccc4F)C3)sc2c1 (configuration not stated) | . | . | . | . | .
CCc1nnc2c(N3CCN(c4cc(Cl)ccc4C)CC3)nc3ccccc3n12 | . | . | . | . | .
O=C(NCc1ccccc1)C1CCN(S(=O)(=O)Cc2ccccc2)CC1 | / | . | . | / | .
Cc1oc(-c2cccc(Cl)c2)nc1CN1CCCC(C(=O)NCc2ccc(F)cc2)C1 (configuration not stated) | ? | . | . | . | .
Cc1cc(C)c(NC(=O)Cn2c(=O)n(Cc3ccc4c(c3)OCO4)c(=O)c3ccccc32)c(C)c1 | ? | . | . | . | .
Cn1c(=O)oc2cc(S(=O)(=O)N3CCC(C(=O)N4CCN(c5cccc(Cl)c5)CC4)CC3)ccc21 | ? | . | . | ? | .
Cc1cc(S(=O)(=O)NCC(c2ccco2)S(=O)(=O)c2cccs2)ccc1F (configuration not stated) | 8.97µM | . | . | 10µM | .
Cc1ccc(NC(=O)Cn2c(=O)n(Cc3ccco3)c(=O)c3ccc(C(=O)NC4CCCC4)cc32)c(C)c1 | ? | . | . | . | .
Cc1c(C(=O)OCCOc2ccccc2)[nH]c2c1C(=O)CC(c1ccccc1Cl)C2 (configuration not stated) | 5.3µM | . | . | ? | 1.3µM
COc1ccc(CNC(=O)c2cc(-c3ccc(OC)c(OC)c3)nc3n[nH]c(-c4ccc(C)cc4)c23)cc1 | ? | . | . | . | 14.7µM
Cc1cc(S(=O)(=O)NCC(c2ccco2)S(=O)(=O)c2ccccc2)ccc1F (configuration not stated) | . | . | . | ? | .
O=c1c2c(-c3ccc(Cl)cc3)ccnc2[nH]n1-c1ccccc1 | . | . | . | . | .
CCC(=O)N1CCc2cc(S(=O)(=O)N(C)c3cccc(C)c3)ccc21 | ? | . | . | . | .
SMILES | PMP22 txn prim | GALK inh | PTAP-TSG101 blk | S16 viability | mTORC1 inh
CCCCN(C)CCNC(=O)C1CCN(c2nc3ccc(CC)cc3s2)CC1 | ? | . | . | ? | 11.7µM
Cc1ccc(CNC(=O)C(=O)NCC(c2ccco2)S(=O)(=O)c2cccs2)cc1 (configuration not stated) | . | . | . | . | .
CCCCN(C)C(=O)CSc1c2c(nc3ccc(Cl)cc13)CCCC2 | ? | . | . | . | 18.5µM
O=C(CSc1nc2c(c(=O)[nH]1)CN(Cc1ccc(F)cc1)CC2)Nc1cccc(C(F)(F)F)c1 | ? | . | . | 14µM | .
CCN(CC)CCCNc1sc(S(=O)(=O)c2ccccc2)nc1S(=O)(=O)c1ccc(Cl)cc1 | ? | . | . | ? | 9.27µM
CN(CCCNC(=O)c1cc2c(Cl)nc3ccccc3c2s1)Cc1ccccc1 | ? | . | . | ? | 13.1µM
CCn1c(=N)n(CCOc2ccc(Br)cc2)c2ccccc21 | ? | . | . | ? | 13.1µM
CCc1ccc(NC(=O)CSc2ccc3nnc(CCNS(=O)(=O)c4ccc(OC)cc4)n3n2)cc1 | . | . | . | . | .
CC(C)CCNC(=O)Nc1ccc2c(c1)N(C)C(=O)c1ccccc1S2 | ? | . | . | ? | ?
CCOC(=O)c1ccc(NC(=O)Cn2cc(C(=O)c3ccc(Cl)cc3)c(=O)c3ccc(C)nc32)cc1 | 12µM | . | . | ? | .
CCOc1cc(CNc2ccc(O)cc2)cc(Cl)c1OCc1ccccc1 | ? | ? | . | 8.91µM | ?
Fc1ccc(N2CCN(c3ncnc4c3nc3n4CCCC3)CC2)cc1 | 4.5µM | . | . | ? | .
COc1ccc(-c2csc3ncnc(Nc4ccc(OC)cc4OC)c23)cc1 | ? | . | . | . | .
CCCC(=O)OC1=CN(Cc2ccccc2)S(=O)(=O)c2ccccc21 | . | . | . | . | 16.5µM
O=C(NCCc1ccc(Cl)cc1)C(=O)NCC(c1ccco1)S(=O)(=O)c1ccc(Cl)cc1 (configuration not stated) | ? | . | . | ? | 1.17µM
Cc1cc(C)c(S(=O)(=O)NCC(c2ccco2)S(=O)(=O)c2cccs2)c(C)c1 (configuration not stated) | ? | . | . | 17.8µM | .
COc1cc(NC(=O)c2cccc3c2C(=O)N(C2CCCCC2)C3)cc(OC)c1OC | ? | . | . | ? | 15µM
CCCCNC(=O)C1CCN(Cc2nc(-c3ccc(OC)c(OC)c3)oc2C)CC1 | . | . | . | . | .
CCOc1ccc(CCNC(=O)CN2CCN(Cc3ccc(Cl)cc3)C2=O)cc1OCC | ? | . | . | . | .
Cn1c(=O)oc2cc(S(=O)(=O)N3CCC(C(=O)N4CCN(c5ccc(Cl)cc5)CC4)CC3)ccc21 | 13µM | . | . | ? | .
COc1ccc(Nc2nc(Nc3ccc(OC)cc3OC)nc(N3CCOCC3)n2)c(OC)c1 | . | . | . | . | 1.5µM
Cc1ccc(CNC(=O)c2cccc(Nc3nc4ccccc4n4nnnc34)c2)cc1 | 11µM | . | . | 8.9µM | .

Assay outcomes (PubChem)
